In ChEMBL document CHEMBL3988442, “University of Dundee, Small-Polar-MMV Screening Library” (2021):

molecular target: AMP-activated protein kinase, AMPK (Homo sapiens) (UniProt P54646+O43741+P54619+Q9UGJ0+Q9Y478+Q13131+Q9UGI9); assay: AMP-dependent Kinase enzyme assay. An in vitro enzyme assay that detects ADP turnover that is directly proportional to AMPK activity. This uses naive AMPK that is activated during the assay with MK-8722; format: functional; design: scale not given: direction of the effect not stated beside the values; settings: 30 µM

SMILES	Percent Effect [%]
COCC(=O)N1CCC(c2c(C(=O)N(C)C)sc3ncccc23)C1 (centres undefined)	1.82
Cc1ccccc1N1CCN(C(=O)CCc2nncn2C)C(C)C1 (centres undefined)	6.58
CC(C)(NCCOc1ccc(CC#N)cc1)c1nccs1	-2.44
COc1ccc(C(=O)NCC2CCCN(C3CCOCC3)C2)c(O)c1 (centres undefined)	14.3
CCNC(=O)c1ccc(NC2CCOC3(CCCC3)C2)nn1 (centres undefined)	2.07
CC(C)Oc1ccccc1CNC(=O)N(C)C(C)CS(C)(=O)=O (centres undefined)	9.72
Cc1nc(COC(=O)c2cccc3c2OCCO3)no1	-12.1
O=C(C1CC(c2ccccc2)=NO1)N1CCc2ccccc21 (centres undefined)	13.9
O=S(=O)(NC1CCN(CC(F)(F)F)C1)c1cc(F)cc(F)c1 (centres undefined)	4.84
Cc1ccc(S(C)(=O)=O)cc1NCC(=O)NCCC1=CCCCC1	0.0953
Cc1cc(C)nc(NC2CCN(CCOC(C)C)CC2)n1	7.53
CN1CC(C(=O)NCCc2ccc3c(c2)OCO3)CC1=O (centres undefined)	3.69
Cc1nn(C)c(C)c1CCC(=O)NCC1(C(N)=O)CCOCC1	1.16
CCc1ccccc1OCCN(C)C(=O)CCN1CCCCO1	0.981
COc1ccccc1C(C)(C)NC(=O)c1cc(NC(C)=O)ccc1F	-6.77
c1ccc(CCN2CCN(C3CCOC4(CCOCC4)C3)CC2)cc1 (centres undefined)	-8.46
Cc1nsc(C(=O)NCCc2ccc(F)cc2)n1	-2.41
O=C(NCCc1ccncc1)c1cccc(S(=O)(=O)NC2CC2)c1	-4.52
CCn1c(C2CCN(C(=O)c3ccc4sc(C)nc4c3)CC2)n[nH]c1=O	-0.0637
